# Assay results as given in PubChem BioAssay AID1347416 (National Center for Advancing Translational Sciences (NCATS), 2020).
# In all, about 4,100 compounds went through this assay and about 1,600 (39%) were called active. Roughly 25% stayed inconclusive and do not appear here. Calls follow the shape of the dose curve; as a rule, active = well fitted inhibition curve with a large enough effect; inconclusive = small, poorly fitted or top-dose-only effect; inactive = no such curve, though single readings can be large or run the other way. The list shows a part of the results.
# Assay: qHTS Validation assay for Inhibitors of Plasmodium falciparum Dd2 growth in vitro; also: nearly all actives have a fitted effect of over 70% in size
# Conditions: P. falciparum Dd2 in RBCs, SYBR Green growth, 72 h; series mostly up to 28.7 µM
# Summary of the method: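 P. falciparum Dd2-infected red blood cells (2.5% hematocrit, 0.3% parasitemia) grown 72 h at 37 °C under 5% O2 with compounds in a titration, 29 uM to 0.5 nM final. Growth read as SYBR Green-1 fluorescence after ~16 h lysis; artesunate 300 nM as positive control.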
# Potency is read from the fitted curve at half-maximal effect.
row,Structure (SMILES),Potency
1,O=C(Cc1cccc(F)c1)N1CCCC(Cc2nc(C3CCOCC3)no2)C1 (stereo not given),inactive
2,Cc1ccc(S(=O)(=O)N2CC3CCCC2C3)cc1 (stereo not given),inactive
3,COc1ccc(C(=O)Nc2ccc(-c3nc4ncccc4o3)cc2)cc1,inactive
4,Cc1cccc(NC(=O)Cn2nc3n(c2=O)CCCC3)c1C,inactive
5,COC(=O)[C@H]1[C@H]2C[C@@H]3c4[nH]c5cc(OC)ccc5c4CCN3C[C@H]2C[C@@H](OC(=O)/C=C/c2cc(OC)c(OC)c(OC)c2)[C@@H]1OC,5.31 µM (active)
6,CNC(=O)[C@@H]1C[C@@H](n2cc(CN(C)C(=O)c3cc(F)ccc3Cl)nn2)CN1,inactive
7,CC(O)CNCCNCc1c(OCc2ccccc2)ccc2ccccc12 (stereo not given),8.41 µM (active)
8,COc1ccc(C(=O)Nc2ccc(OCc3cc(=O)n4ccccc4n3)cc2)cc1,inactive
9,COc1cc(C(=O)OCC(=O)N2CCCCC2C)cc(NC(=O)c2cccs2)c1OC (stereo not given),0.473 µM (active)
10,Cc1cccnc1CNC[C@H]1O[C@@H]2C[C@@H](CC(=O)N3CCOCC3)O[C@@H]2[C@@H]1O,inactive
11,O=C(N/N=C(\CC(=O)c1cccs1)C(F)(F)F)c1ccncc1,inactive
12,CCOc1c(CNCCSc2nnnn2C)cccc1OC,inactive
13,CCOc1ccc(CNC(=O)CN2N=C(c3ccccc3)CCC2=O)cc1OC,inactive
14,CCc1cccc(C)c1Nc1c(-c2cccc(O)c2)nc2sccn12,inactive
15,CCOc1ccc(-c2cn3c(n2)sc2cc(C(=O)NCCCc4ccccc4)ccc23)cc1,inactive
16,Cc1ccc(-c2cn3c(n2)N(C(=O)c2sc(C)nc2C)CCC3)cc1,inactive
17,COc1ccc(NC(=O)c2c(C)oc3ccc(O)c(CN4CCCCCC4)c23)cc1Cl,1.88 µM (active)
18,CCOc1ccccc1CN1C[C@@H]2C(=O)N(CCN3CCc4ccccc4C3)C(=O)[C@@H]2C1,inactive
19,CCC(=O)N1CCc2cc(Br)cc(S(=O)(=O)N3CCCCC3CC)c21 (stereo not given),1.06 µM (active)
20,Cc1ccc(C2=CC(c3ccc(Cl)cc3)n3nc(-c4ccc(C)cc4)nc3N2)cc1 (stereo not given),1.68 µM (active)
21,NC(Cc1ccccc1)C(=O)N1CCC2(CC1)CN(C(=O)c1ccc(Cl)cc1)CCO2 (stereo not given),0.842 µM (active)
22,CCc1ccc(CN(Cc2ccco2)C(=O)c2cc(-c3ccc(Cl)cc3)on2)cc1,inactive
23,Cc1ccccc1OCCSc1nc2ccc(NC(=O)c3cccs3)cc2s1,5.31 µM (active)

row,Structure (SMILES),Potency
1,COc1ccccc1N1CCN([C@H]2[C@@H]3OC[C@@H](O3)[C@@H](N(CC3CC3)CC3CC3)[C@@H]2O)CC1,inactive
2,CCOC(=O)Cn1c(=O)c2c(nc(N3CCCCC3)n2C)n(C)c1=O,inactive
3,COc1ccc2cc1Nc1ccc(cc1)C[C@H](NCc1ccc(C)o1)C(=O)N(C)[C@@H](C(=O)NCc1ccccc1)C2,5.31 µM (active)
4,O=C(N[C@H]1CCOC[C@H]1C1CCOCC1)c1ccccc1-c1ccccc1,inactive
5,O=C(c1cc(F)ccc1F)N1CC(c2nnc(-c3ccncc3)o2)C2(CCOCC2)C1 (stereo not given),inactive
6,COC(=O)c1ccc(Nc2nnc(-c3ccc(C)c(S(=O)(=O)N4CCN(C)CC4)c3)c3ccccc23)cc1,8.41 µM (active)
7,CCCc1c(C)[nH]c2ccccc2c1=O,7.5 µM (active)
8,COc1cc(C(=O)Nc2ccc3nc(N4CCN(C)CC4)cc(C)c3c2)cc(OC)c1OC,3.35 µM (active)
9,O=C(c1cn[nH]c1)N1CCC(c2nc(CCOCC3CC3)no2)C1 (stereo not given),inactive
10,Cc1cccc(CN2CCCN(Cc3ccncc3)C(c3ccccc3)CC(=O)NCC2)c1 (stereo not given),4.22 µM (active)
11,CC(=O)c1sc2c(c1C)c(=O)n(-c1ccc(Cl)cc1)c(=O)n2Cc1cc(=O)n2cc(Cl)ccc2n1,7.5 µM (active)
12,Cc1ccc(C)c(NC(=O)CN(C)C(=O)c2ccc(-c3ccc(Cl)cc3)o2)c1,4.73 µM (active)
13,CCOc1ccc(NC2=C(OC)C(=O)c3ccccc3C2=O)cc1,0.376 µM (active)
14,COc1ccc(-n2nc(C)c([C@@H]3C=C[C@@H](NCc4cccc(Cl)c4)C3)c2C)cc1,1.37 µM (active)
15,COc1cccc(Nc2ccc3c(n2)C(C)(C(=O)NC2CCN(C)CC2)CN(C)C3)c1 (stereo not given),17.2 µM (active)
16,CCN(CC)c1cc(C)c2cc(NC(=O)c3ccc(Br)o3)ccc2n1,6.68 µM (active)
17,Cc1cccn2c(=O)c3cc(C(=O)NC4CCCC4)c(=N)n(CCc4ccccc4)c3nc12,1.88 µM (active)
18,CCCC(O)(c1ccc(Cl)cc1)C(CN1CCOCC1)c1ccc(Cl)cc1 (stereo not given),4.73 µM (active)
19,O=C1CCC2(CCN1)CCN(C(=O)C1CCCCC1)CC2,inactive
20,Cc1ccc(Cc2nc3ccccc3nc2SCC(=O)N2CCN(c3ccccc3)CC2)cc1,inactive
21,CN(Cc1ccccc1F)C1CCc2ccccc21 (stereo not given),inactive
22,Cc1csc2nc(COc3ccc(NC(=O)COc4ccccc4F)cc3)cc(=O)n12,inactive
23,COc1ccc(-c2nc3scc(CCNC(=O)c4cccc(Br)c4)n3n2)cc1,inactive

row,Structure (SMILES),Potency
1,Cc1ccc([S+](=O)([O-])NC2CCCN(c3nc4ncccc4o3)C2)cc1 (stereo not given),inactive
2,CCOC(=O)c1c(C)oc2c1C(=O)c1ccccc1C2=O,0.422 µM (active)
3,COc1ccccc1N(CC(=O)Nc1cc(C)cc(C)c1)S(C)(=O)=O,inactive
4,CCOC(=O)C1=C(C)N=c2s/c(=C/c3ccc(OCC(=O)O)cc3)c(=O)n2C1c1cc(OC)c(OC)c(OC)c1 (stereo not given),1.88 µM (active)
5,CCN1CCN(Cc2ccc(NC(=O)c3ccc(C)c(NC(=O)C(=O)c4c[nH]c5ccccc45)c3)cc2C(F)(F)F)CC1,1.5 µM (active)
6,CCn1nccc1C(=O)N1CCC(C(=O)N2CCCCCCNC(=O)CC2)CC1,inactive
7,CCc1cc(=O)oc2cc(C)cc(OCC(=O)NCC(O)c3ccccc3)c12 (stereo not given),6.68 µM (active)
8,COc1cccc(CN2C(=O)OC3(CCN(Cc4c[nH]c5ccccc45)CC3)C2(C)c2cccnc2)c1 (stereo not given),8.41 µM (active)
9,CC(=O)Nc1ccc(CN2CCn3c(nn(-c4ccc(Cl)cc4)c3=O)C2)cc1,inactive
10,Cc1ccc(C(=O)N2CCC3(CC2)N(c2ccccc2)C(=O)CS3(=O)=O)c(C)c1,inactive
11,CCc1noc(-c2cccn3c(CNC(=O)c4ccc(Cl)cc4)nnc23)n1,inactive
12,Cc1c(CN2CCN(CC(C)(C)C)C(CCO)C2)[nH]c2ccccc12 (stereo not given),9.44 µM (active)
13,c1cnc(N2CCOCC2)c(OC2CCNC2)n1 (stereo not given),7.5 µM (active)
14,O=C(Nc1ccc(N2CCCCC2)c(Cl)c1)c1ncn[nH]1,4.73 µM (active)
15,COC1C(=O)N(c2cccc(F)c2)C12CCN(C(=O)c1cc3ccccc3[nH]1)CC2 (stereo not given),inactive
16,O=c1[nH]c(N2CCOCC2)nc2c1CCN(Cc1cccc(C(F)(F)F)c1)CC2,inactive
17,O=c1[nH]c(C2CCCN(Cc3ccccn3)C2)nn1-c1ccc(Cl)cc1 (stereo not given),2.37 µM (active)
18,COc1ccc(CCNC(=O)CC(c2ccccc2OC)c2c[nH]c3ccccc23)cc1OC (stereo not given),13.3 µM (active)
19,CCCC1c2nccn2CCCN1C(=O)c1cnco1 (stereo not given),inactive
20,O=C(Cn1cc(-c2nnnn2-c2ccc(Cl)cc2)c(=O)c2ccccc21)c1ccccc1,inactive
21,COc1ccc(CN(C)C2CCc3nn(C)c(=O)n3CC2)cc1Cn1cccn1 (stereo not given),inactive
22,CCN(Cc1ccccc1)C(=O)CCC[C@@H]1[C@H]2CCCN3CCC[C@@H](CN1C(=O)c1ccccc1)[C@@H]23,13.3 µM (active)
23,Cc1sc2nc(-c3ccccn3)[nH]c(=O)c2c1-c1ccccc1,13.3 µM (active)

row,Structure (SMILES),Potency
1,CCn1c(N2CCC(C)CC2)nc2c1c(=O)n(C)c(=O)n2C,5.96 µM (active)
2,COc1ccc(S(=O)(=O)N2CCC3(CC2)OCCN3S(=O)(=O)c2c(C)cc(C)cc2C)cc1,2.66 µM (active)
3,Oc1ccccc1CN1CCCC(N2CCN(c3cccc(C(F)(F)F)c3)CC2)C1 (stereo not given),1.33 µM (active)
4,CCOc1ccc2ncc3c(-c4ccccc4)nn(CC(=O)Nc4cccc(F)c4)c3c2c1,inactive
5,COc1ccc(CN2CCC3(CC(c4ccc(OC)cc4)=NO3)C2)cc1 (stereo not given),inactive
6,Cc1cc(NC(=O)CSc2ccc3nnc(-c4cccc(F)c4)n3n2)no1,5.96 µM (active)
7,CCOC(=O)c1c(C)[nH]c(C)c1S(=O)(=O)N1CCCC(C(=O)N2CCN(c3cccc(C)c3C)CC2)C1 (stereo not given),1.33 µM (active)
8,O=C(NCCNc1ccnc2cc(Cl)ccc12)c1ccccc1F,1.68 µM (active)
9,CCn1c2c(c(=N)c3c1CCC3)CCCC2,13.3 µM (active)
10,CCOC(=O)c1ccc(NC2=CC(c3ccc(F)cc3)N(c3ccc(C(=O)OCC)cc3)C2=O)cc1 (stereo not given),8.41 µM (active)
11,CCC(=NC(CC)CO)C1=C(O)CC(C)(C)CC1=O (stereo not given),inactive
12,Cc1ccc(Cl)cc1N1CCN(Cc2cc3c(cc2O)CCC3)CC1,0.188 µM (active)
13,COC(=O)c1ccc(CN2C(=O)[C@@H]3C[C@@H](O)CN3C3(CN(Cc4ccc(F)cc4)C3)C2=O)cc1,inactive
14,Cc1ncsc1CN1CCCN(Cc2ccncc2)C(c2ccccc2)CC(=O)NCC1 (stereo not given),8.41 µM (active)
15,N=c1c2c(n(Cc3ccc(F)cc3)c3c1CCC3)CCCC2,2.99 µM (active)
16,Cc1ccc(-n2c(C)cc(C(=O)OCC(=O)N(C)C3CCS(=O)(=O)C3)c2C)cc1 (stereo not given),4.73 µM (active)
17,CCN(CC)C(=O)c1ccc(-c2nnc3ccc(NC(=O)C4CC4)cn23)cc1,2.99 µM (active)
18,CCOC(=O)c1cccc(NC(=O)CSc2cc(=O)n(C)c3ccccc23)c1,inactive
19,COCc1noc(CC2CCOC3(CCN(C(=O)c4c[nH]c5ccccc45)CC3)C2)n1 (stereo not given),inactive
20,O=C(NCc1cccs1)c1ccc(CN2C(=O)NC3(CCS(=O)(=O)CC3)C2=O)cc1,inactive
21,Cc1ccc(CNC(=O)N2CCCCCNC(=O)CC2c2ccccc2)cc1 (stereo not given),inactive
